# Results filed as inconclusive are left out. Entries that show only a call come without a potency. The source made the active and inactive calls. The call rests on the fitted dose curve; tested in HEK293 reporter line.
# Experiment: qHTS for Inhibitors of the Functional Ribonucleoprotein Complex (vRNP) of Lassa (LASV) Arenavirus: LASV Primary Screen - GLuc reporter signal (AID 1347082); further: nearly all actives have a fitted effect of over 60% in size
# Conditions: LASV minigenome vRNP, Gaussia luciferase reporter; series mostly up to 57.5 µM
row,Structure (SMILES),Potency
1,CCCC(=O)OCC,inactive
2,CC(=O)O[C@]1(C(C)=O)CC[C@@H]2[C@@H]3C[C@H](C)C4=CC(=O)CC[C@]4(C)[C@H]3CC[C@@]21C,inactive
3,CO[C@H]1C=CO[C@@]2(C)Oc3c(C)c(O)c4c(O)c(c(C=NN5CCN(C)CC5)c(O)c4c3C2=O)NC(=O)C(C)=CC=C[C@H](C)[C@H](O)[C@@H](C)[C@@H](O)[C@@H](C)[C@H](OC(C)=O)[C@H]1C,inactive
4,CC1(C)C2CC1[C@@](C)(O)[C@H](O)C2 (stereo not given in full),inactive
5,CCCCCCCCCCCCCC/C(C(=O)O)=C(\C)C(=O)O,inactive
6,CC/C=C\CCOC(C)OCC (stereo not given),inactive
7,CC(C)(O)[C@@H]1CC(=O)[C@]2(C)[C@H](CC[C@@]3(C)[C@H](c4ccoc4)OC(=O)[C@H]4O[C@]432)[C@@]1(C)/C=C\C(=O)O,inactive
8,C[C@@H]1CC[C@]2(C(=O)O[C@@H]3O[C@H](CO)[C@@H](O)[C@H](O)[C@H]3O)CC[C@]3(C)C(=CCC4[C@@]5(C)C[C@@H](O)[C@H](O)[C@@](C)(C(=O)O[C@@H]6[C@H](O)C[C@@]7(C)C(CC[C@]8(C)C7CC=C7[C@H]9[C@](C(=O)O[C@@H]%10O[C@H](CO)[C@@H](O)[C@H](O)[C@H]%10O)(CC[C@@H](C)[C@@]9(C)O)CC[C@]78C)[C@@]6(CO)C(=O)O)C5CC[C@]43C)[C@@H]2[C@]1(C)O (stereo not given in full),inactive
9,COC(/C=C(\C)CCC=C(C)C)OC,inactive
10,CC(O)[C@H]1CC[C@H]2[C@@H]3CC[C@H]4C[C@@H](O)CC[C@]4(C)[C@H]3C(=O)C[C@]12C (stereo not given in full),inactive
11,CCc1ccc(C=C2SC(=S)NC2=O)cc1,inactive
12,CC1=CC=C(C(C)C)CC1,inactive
13,C=C1[C@H]2O[C@H]2[C@@H](OC(C)=O)[C@@]2(C)[C@@H](OC(C)=O)C[C@@H](OC(C)=O)[C@@](C)(O)[C@@H]2[C@@H](OC(C)=O)[C@@]2(O)[C@@H](C)C(=O)O[C@H]2[C@H]1Cl,inactive
14,C=C(C)C1CCC(C)(O)CC1 (stereo not given),inactive
15,Cc1c[nH]c(C=C2C(=O)Nc3ccccc32)c1CCC(=O)O,inactive
16,C[C@]12CC[C@@H](O)CC1=CC(=O)C1C2CC[C@]2(C)C(=O)[C@H](O)CC12 (stereo not given in full),inactive
17,CC1(C)C=Cc2c(c3ccccc3[nH]c2=O)O1,inactive
18,C[C@@H]1CC[C@H]2[C@H](C)[C@H]3CC[C@H]4C5[C@@H](O)CC6=CC(=O)CC[C@]6(C)[C@H]5C[C@H]4C3C(=O)N2C1 (stereo not given in full),inactive
19,O=C1N[C@@H](Cc2c[nH]c3ccccc23)C(=O)N[C@H]1Cc1c[nH]c2ccccc12,inactive
20,CN1CC[C@@]2([C@@]34CCN(C)C3Nc3ccccc34)c3ccccc3NC12 (stereo not given in full),inactive

row,Structure (SMILES),Potency
1,Cc1cc(Nc2nc(N[C@@H](C)c3ccc(F)cc3)c(C#N)cc2F)n[nH]1,inactive
2,CC(C)(O[C@@H]1O[C@H](CO)[C@@H](O)[C@H](O)[C@H]1O)[C@@H]1CC=C(C(=O)O)CC1,inactive
3,COc1c2ccoc2c(OC[C@@H](OC(C)=O)C(C)(C)O)c2oc(=O)ccc12,inactive
4,S=C(NCc1ccccc1)NCc1ccccc1,inactive
5,C[C@@H]1O[C@@H](O[C@H]2[C@H](O)[C@@H](O)[C@H](Oc3c(-c4ccc(O)c(O)c4)oc4cc(O)cc(O)c4c3=O)O[C@@H]2CO)[C@H](O)[C@H](O)[C@H]1O,inactive
6,C=C[C@@H]1CN2CC[C@@H]1C[C@H]2[C@H](O)c1ccnc2ccc(OC)cc12,inactive
7,CCCCCCCCCCCC,inactive
8,C=CC[C@]12C=C(OC)C(=O)C=C1O[C@@H](c1ccc3c(c1)OCO3)[C@H]2C,inactive
9,O=C(O)CCc1ccccc1,inactive
10,COc1cc2c(cc1O)CC[n+]1cc3c(OC)c(OC)ccc3cc1-2,inactive
11,COc1ccc2[nH]cc(CCO)c2c1,inactive
12,COC(=O)C(O)C(O)(CCC(C)C)C(=O)OC1C(OC)=CC23CCCN2CCc2cc4c(cc2C13)OCO4 (stereo not given),inactive
13,O=Cc1cc2ccccc2o1,inactive
14,COc1cc(CCc2ccccc2)c(C(=O)O)c(O)c1C/C=C(/C)CCC=C(C)C,inactive
15,CC(C)=CCC/C(C)=C/CC/C(C)=C/CCC1(C)CCc2cc(O)ccc2O1 (stereo not given),inactive
16,CC(Cc1c[nH]c2ccccc12)C(=O)O (stereo not given),inactive
17,O=C(CO)c1c[nH]c2ccccc12,inactive
18,CC(C)(O[C@@H]1O[C@H](CO)[C@@H](O)[C@H](O)[C@H]1O)[C@H]1Cc2cc3ccc(=O)oc3cc2O1,inactive
19,COc1cc2c(cc1CC=C(C)C)C(=O)C[C@@H](c1ccc(O)cc1)O2,inactive
20,COc1c(C(=O)/C=C/c2ccccc2)ccc2c1C=CC(C)(C)O2,inactive

# Experiment: qHTS for Inhibitors of the Functional Ribonucleoprotein Complex (vRNP) of Lassa (LASV) Arenavirus: Viability assay - alamar blue signal for LASV Primary Screen (AID 1347083); further: nearly all actives have a fitted effect of over 80% in size; further: potency means the concentration at half of the fitted maximal effect
# Conditions: cell viability, alamar blue fluorescence (LASV minigenome counter-screen); series mostly up to 57.5 µM
row,Structure (SMILES),Potency
1,CCCC(=O)OCC,inactive
2,CC(=O)O[C@]1(C(C)=O)CC[C@@H]2[C@@H]3C[C@H](C)C4=CC(=O)CC[C@]4(C)[C@H]3CC[C@@]21C,inactive
3,CO[C@H]1C=CO[C@@]2(C)Oc3c(C)c(O)c4c(O)c(c(C=NN5CCN(C)CC5)c(O)c4c3C2=O)NC(=O)C(C)=CC=C[C@H](C)[C@H](O)[C@@H](C)[C@@H](O)[C@@H](C)[C@H](OC(C)=O)[C@H]1C,inactive
4,CC1(C)C2CC1[C@@](C)(O)[C@H](O)C2 (stereo not given in full),inactive
5,CCCCCCCCCCCCCC/C(C(=O)O)=C(\C)C(=O)O,inactive
6,CC/C=C\CCOC(C)OCC (stereo not given),inactive
7,CC(C)(O)[C@@H]1CC(=O)[C@]2(C)[C@H](CC[C@@]3(C)[C@H](c4ccoc4)OC(=O)[C@H]4O[C@]432)[C@@]1(C)/C=C\C(=O)O,inactive
8,C[C@@H]1CC[C@]2(C(=O)O[C@@H]3O[C@H](CO)[C@@H](O)[C@H](O)[C@H]3O)CC[C@]3(C)C(=CCC4[C@@]5(C)C[C@@H](O)[C@H](O)[C@@](C)(C(=O)O[C@@H]6[C@H](O)C[C@@]7(C)C(CC[C@]8(C)C7CC=C7[C@H]9[C@](C(=O)O[C@@H]%10O[C@H](CO)[C@@H](O)[C@H](O)[C@H]%10O)(CC[C@@H](C)[C@@]9(C)O)CC[C@]78C)[C@@]6(CO)C(=O)O)C5CC[C@]43C)[C@@H]2[C@]1(C)O (stereo not given in full),inactive
9,COC(/C=C(\C)CCC=C(C)C)OC,inactive
10,CC(O)[C@H]1CC[C@H]2[C@@H]3CC[C@H]4C[C@@H](O)CC[C@]4(C)[C@H]3C(=O)C[C@]12C (stereo not given in full),inactive
11,CCc1ccc(C=C2SC(=S)NC2=O)cc1,inactive
12,CC1=CC=C(C(C)C)CC1,inactive
13,C=C1[C@H]2O[C@H]2[C@@H](OC(C)=O)[C@@]2(C)[C@@H](OC(C)=O)C[C@@H](OC(C)=O)[C@@](C)(O)[C@@H]2[C@@H](OC(C)=O)[C@@]2(O)[C@@H](C)C(=O)O[C@H]2[C@H]1Cl,inactive
14,C=C(C)C1CCC(C)(O)CC1 (stereo not given),inactive
15,Cc1c[nH]c(C=C2C(=O)Nc3ccccc32)c1CCC(=O)O,inactive
16,C[C@]12CC[C@@H](O)CC1=CC(=O)C1C2CC[C@]2(C)C(=O)[C@H](O)CC12 (stereo not given in full),inactive
17,CC1(C)C=Cc2c(c3ccccc3[nH]c2=O)O1,inactive
18,C[C@@H]1CC[C@H]2[C@H](C)[C@H]3CC[C@H]4C5[C@@H](O)CC6=CC(=O)CC[C@]6(C)[C@H]5C[C@H]4C3C(=O)N2C1 (stereo not given in full),inactive
19,O=C1N[C@@H](Cc2c[nH]c3ccccc23)C(=O)N[C@H]1Cc1c[nH]c2ccccc12,inactive
20,CN1CC[C@@]2([C@@]34CCN(C)C3Nc3ccccc34)c3ccccc3NC12 (stereo not given in full),inactive

row,Structure (SMILES),Potency
1,Cc1cc(Nc2nc(N[C@@H](C)c3ccc(F)cc3)c(C#N)cc2F)n[nH]1,4.85 µM (active)
2,CC(C)(O[C@@H]1O[C@H](CO)[C@@H](O)[C@H](O)[C@H]1O)[C@@H]1CC=C(C(=O)O)CC1,inactive
3,COc1c2ccoc2c(OC[C@@H](OC(C)=O)C(C)(C)O)c2oc(=O)ccc12,inactive
4,S=C(NCc1ccccc1)NCc1ccccc1,inactive
5,C[C@@H]1O[C@@H](O[C@H]2[C@H](O)[C@@H](O)[C@H](Oc3c(-c4ccc(O)c(O)c4)oc4cc(O)cc(O)c4c3=O)O[C@@H]2CO)[C@H](O)[C@H](O)[C@H]1O,inactive
6,C=C[C@@H]1CN2CC[C@@H]1C[C@H]2[C@H](O)c1ccnc2ccc(OC)cc12,inactive
7,CCCCCCCCCCCC,inactive
8,C=CC[C@]12C=C(OC)C(=O)C=C1O[C@@H](c1ccc3c(c1)OCO3)[C@H]2C,inactive
9,O=C(O)CCc1ccccc1,inactive
10,COc1cc2c(cc1O)CC[n+]1cc3c(OC)c(OC)ccc3cc1-2,inactive
11,COc1ccc2[nH]cc(CCO)c2c1,inactive
12,COC(=O)C(O)C(O)(CCC(C)C)C(=O)OC1C(OC)=CC23CCCN2CCc2cc4c(cc2C13)OCO4 (stereo not given),inactive
13,O=Cc1cc2ccccc2o1,inactive
14,COc1cc(CCc2ccccc2)c(C(=O)O)c(O)c1C/C=C(/C)CCC=C(C)C,inactive
15,CC(C)=CCC/C(C)=C/CC/C(C)=C/CCC1(C)CCc2cc(O)ccc2O1 (stereo not given),inactive
16,CC(Cc1c[nH]c2ccccc12)C(=O)O (stereo not given),inactive
17,O=C(CO)c1c[nH]c2ccccc12,inactive
18,CC(C)(O[C@@H]1O[C@H](CO)[C@@H](O)[C@H](O)[C@H]1O)[C@H]1Cc2cc3ccc(=O)oc3cc2O1,inactive
19,COc1cc2c(cc1CC=C(C)C)C(=O)C[C@@H](c1ccc(O)cc1)O2,inactive
20,COc1c(C(=O)/C=C/c2ccccc2)ccc2c1C=CC(C)(C)O2,inactive

# From PubChem BioAssay (NCATS)
